Results reported in the supplement of paper PMC8728848.
The entries come from a sample that favours the strongest signals as a whole.

Tests used:
Assay in all cases: glycan array binding signal (z-score within array); higher = stronger binding
Details in all cases: glycan notation: IUPAC condensed, linker removed
[1] = target: Fuc(a1-2)Gal(b1-3)GalNAc(b1-4)[Neu5Ac(a2-3)]Gal(b1-4)Glc
Procedure, shortened: (§1)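 The Consortium for Functional Glycomics database supplied 3228 glycan arrays, of which those lacking an available protein sequence were dropped. The binding signal, a within-array Z-score, was averaged across arrays of the same protein sequence and across linkers. Negative scores can be read as non-binding.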

[2] = target: Fuc(a1-2)Gal(b1-3)GlcNAc(b1-3)[Neu5Ac(a2-6)Gal(b1-4)GlcNAc(b1-6)]Gal(b1-4)Glc
Procedure, shortened: as §1

[3] = target: Fuc(a1-2)Gal(b1-4)GlcNAc(b1-3)Gal(b1-4)GlcNAc(b1-2)Man(a1-3)[Fuc(a1-2)Gal(b1-4)GlcNAc(b1-3)Gal(b1-4)GlcNAc(b1-2)Man(a1-6)]Man(b1-4)GlcNAc(b1-4)GlcNAc
Procedure, shortened: as §1

[4] = target: Fuc(a1-2)Gal(b1-4)[Fuc(a1-3)]GlcNAc(b1-3)Gal(b1-4)[Fuc(a1-3)]GlcNAc
Procedure, shortened: as §1

[5] = target: Fuc(a1-2)Gal3S(b1-4)GlcNAc
Procedure, shortened: as §1

[6] = target: Fuc(a1-2)[Gal(a1-3)]Gal(b1-4)GlcNAc(b1-3)[Fuc(a1-2)[Gal(a1-3)]Gal(b1-4)GlcNAc(b1-6)]GalNAc
Procedure, shortened: as §1

[7] = target: Fuc(a1-2)[GalNAc(a1-3)]Gal(b1-3)GalNAc(a1-3)[Fuc(a1-2)]Gal(b1-4)GlcNAc
Procedure, shortened: as §1

[8] = target: Fuc(a1-2)[GalNAc(a1-3)]Gal(b1-3)GlcNAc(b1-6)GalNAc
Procedure, shortened: as §1

[9] = target: Fuc(a1-3)[Gal(b1-4)]GlcNAc(b1-6)GalNAc
Procedure, shortened: as §1

[10] = target: Fuc(a1-3)[Gal3S(b1-4)]GlcNAc6S
Procedure, shortened: as §1

Fuc(a1-4)GlcNAc = target: Fuc(a1-4)GlcNAc
Procedure, shortened: as §1

[11] = target: Gal(a1-3)[Gal(a1-4)]Gal(b1-4)GlcNAc
Procedure, shortened: as §1

Gal(a1-4)Gal(b1-4)GlcNAc = target: Gal(a1-4)Gal(b1-4)GlcNAc
Procedure, shortened: as §1

Gal(b1-3)GlcNAc = target: Gal(b1-3)GlcNAc
Procedure, shortened: as §1

[12] = target: Gal(b1-3)GlcNAc(a1-3)Gal(b1-4)GlcNAc
Procedure, shortened: as §1

[13] = target: Gal(b1-3)GlcNAc(b1-2)Man(a1-3)[Gal(b1-3)GlcNAc(b1-2)Man(a1-6)]Man(b1-4)GlcNAc(b1-4)GlcNAc
Procedure, shortened: as §1

[14] = target: Gal(b1-3)GlcNAc(b1-3)Gal(b1-4)GlcNAc(b1-3)Gal(b1-4)GlcNAc(b1-2)[Gal(b1-3)GlcNAc(b1-3)Gal(b1-4)GlcNAc(b1-3)Gal(b1-4)GlcNAc(b1-6)]Man(a1-6)[Gal(b1-3)GlcNAc(b1-3)Gal(b1-4)GlcNAc(b1-3)Gal(b1-4)GlcNAc(b1-2)Man(a1-3)]Man(b1-4)GlcNAc(b1-4)[Fuc(a1-6)]GlcNAc
Procedure, shortened: as §1

[15] = target: Gal(b1-4)GlcNAc(b1-2)Man(a1-3)Man(b1-4)GlcNAc(b1-4)GlcNAc
Procedure, shortened: as §1

[16] = target: Gal(b1-4)GlcNAc(b1-2)Man(a1-6)[GlcNAc(b1-2)Man(a1-3)]Man(b1-4)GlcNAc(b1-4)GlcNAc
Procedure, shortened: as §1

[17] = target: Gal(b1-4)GlcNAc(b1-3)Gal(b1-4)GlcNAc(b1-2)Man(a1-3)[Gal(b1-4)GlcNAc(b1-3)Gal(b1-4)GlcNAc(b1-2)Man(a1-6)]Man(b1-4)GlcNAc(b1-4)[Fuc(a1-6)]GlcNAc
Procedure, shortened: as §1

[18] = target: Gal(b1-4)GlcNAc(b1-3)Gal(b1-4)GlcNAc(b1-3)Gal(b1-4)GlcNAc(b1-2)Man(a1-3)[Gal(b1-4)GlcNAc(b1-3)Gal(b1-4)GlcNAc(b1-3)Gal(b1-4)GlcNAc(b1-2)Man(a1-6)]Man(b1-4)GlcNAc(b1-4)GlcNAc
Procedure, shortened: as §1

[19] = target: Gal(b1-4)GlcNAc(b1-3)Gal(b1-4)GlcNAc(b1-3)Gal(b1-4)GlcNAc(b1-3)Gal(b1-4)GlcNAc(b1-2)Man(a1-3)[Gal(b1-4)GlcNAc(b1-3)Gal(b1-4)GlcNAc(b1-3)Gal(b1-4)GlcNAc(b1-3)Gal(b1-4)GlcNAc(b1-2)Man(a1-6)]Man(b1-4)GlcNAc(b1-4)GlcNAc
Procedure, shortened: as §1

[20] = target: Gal(b1-4)GlcNAc(b1-3)Gal(b1-4)GlcNAc(b1-3)Gal(b1-4)GlcNAc(b1-3)Gal(b1-4)GlcNAc(b1-2)[Gal(b1-4)GlcNAc(b1-3)Gal(b1-4)GlcNAc(b1-3)Gal(b1-4)GlcNAc(b1-3)Gal(b1-4)GlcNAc(b1-6)]Man(a1-6)[Gal(b1-4)GlcNAc(b1-3)Gal(b1-4)GlcNAc(b1-3)Gal(b1-4)GlcNAc(b1-3)Gal(b1-4)GlcNAc(b1-2)Man(a1-3)]Man(b1-4)GlcNAc(b1-4)[Fuc(a1-6)]GlcNAc
Procedure, shortened: as §1

[21] = target: Gal(b1-4)GlcNAc(b1-3)Gal(b1-4)GlcNAc(b1-3)Gal(b1-4)GlcNAc(b1-3)Gal(b1-4)GlcNAc(b1-3)Gal(b1-4)GlcNAc(b1-2)Man(a1-3)[Gal(b1-4)GlcNAc(b1-3)Gal(b1-4)GlcNAc(b1-3)Gal(b1-4)GlcNAc(b1-3)Gal(b1-4)GlcNAc(b1-3)Gal(b1-4)GlcNAc(b1-2)Man(a1-6)]Man(b1-4)GlcNAc(b1-4)GlcNAc
Procedure, shortened: as §1

[22] = target: Gal(b1-4)GlcNAc(b1-3)Gal(b1-4)GlcNAc(b1-3)Gal(b1-4)GlcNAc(b1-3)Gal(b1-4)GlcNAc(b1-3)Gal(b1-4)GlcNAc(b1-2)[Gal(b1-4)GlcNAc(b1-3)Gal(b1-4)GlcNAc(b1-3)Gal(b1-4)GlcNAc(b1-3)Gal(b1-4)GlcNAc(b1-3)Gal(b1-4)GlcNAc(b1-6)]Man(a1-6)[Gal(b1-4)GlcNAc(b1-3)Gal(b1-4)GlcNAc(b1-3)Gal(b1-4)GlcNAc(b1-3)Gal(b1-4)GlcNAc(b1-3)Gal(b1-4)GlcNAc(b1-2)Man(a1-3)]Man(b1-4)GlcNAc(b1-4)[Fuc(a1-6)]GlcNAc
Procedure, shortened: as §1

[23] = target: Gal(b1-4)GlcNAc(b1-6)GalNAc
Procedure, shortened: as §1

Gal3S(b1-3)GlcNAc = target: Gal3S(b1-3)GlcNAc
Procedure, shortened: as §1

[24] = target: Gal3S(b1-4)[Fuc(a1-3)]GlcNAc
Procedure, shortened: as §1

[25] = target: GalNAc3S(b1-4)[Fuc(a1-3)]GlcNAc
Procedure, shortened: as §1

[26] = target: GlcNAc(b1-3)Gal(b1-4)GlcNAc(b1-3)Gal(b1-4)GlcNAc(b1-3)Gal(b1-4)GlcNAc(b1-3)Gal(b1-4)GlcNAc(b1-2)Man(a1-3)[GlcNAc(b1-3)Gal(b1-4)GlcNAc(b1-3)Gal(b1-4)GlcNAc(b1-3)Gal(b1-4)GlcNAc(b1-3)Gal(b1-4)GlcNAc(b1-2)Man(a1-6)]Man(b1-4)GlcNAc(b1-4)[Fuc(a1-6)]GlcNAc
Procedure, shortened: as §1

[27] = target: GlcNAc(b1-3)[GlcNAc(b1-6)]Gal(b1-4)GlcNAc
Procedure, shortened: as §1

[28] = target: Man(a1-3)[Man(a1-6)]Man(b1-4)GlcNAc(b1-4)GlcNAc
Procedure, shortened: as §1

[29] = target: Man(a1-3)[Man(a1-6)]Man(b1-4)GlcNAc(b1-4)[Fuc(a1-6)]GlcNAc
Procedure, shortened: as §1

Man(a1-6)Man = target: Man(a1-6)Man
Procedure, shortened: as §1

[30] = target: Neu5Ac(a2-3)Gal(b1-3)[Neu5Ac(a2-6)]GalNAc
Procedure, shortened: as §1

[31] = target: Neu5Ac(a2-3)Gal(b1-4)GlcNAc
Procedure, shortened: as §1

[32] = target: Neu5Ac(a2-3)Gal(b1-4)GlcNAc(b1-3)Gal(b1-4)GlcNAc(b1-3)Gal(b1-4)GlcNAc(b1-2)Man(a1-3)[Neu5Ac(a2-3)Gal(b1-4)GlcNAc(b1-3)Gal(b1-4)GlcNAc(b1-3)Gal(b1-4)GlcNAc(b1-2)Man(a1-6)]GalNAc
Procedure, shortened: as §1

[33] = target: Neu5Ac(a2-3)Gal(b1-4)GlcNAc(b1-3)Gal(b1-4)GlcNAc(b1-6)[Gal(b1-3)]GalNAc
Procedure, shortened: as §1

[34] = target: Neu5Ac(a2-3)Gal(b1-4)GlcNAc(b1-6)GalNAc
Procedure, shortened: as §1

[35] = target: Neu5Ac(a2-3)GalNAc(b1-4)GlcNAc
Procedure, shortened: as §1

[36] = target: Neu5Ac(a2-8)Neu5Ac(a2-3)Gal(b1-3)GalNAc(b1-4)[Neu5Ac(a2-3)]Gal(b1-4)Glc
Procedure, shortened: as §1

[37] = target: Neu5Ac(a2-8)Neu5Gc(a2-3)Gal(b1-4)GlcNAc
Procedure, shortened: as §1

[38] = target: Neu5Gc(a2-3)Gal(b1-4)GlcNAc
Procedure, shortened: as §1

[39] = target: Neu5Gc(a2-3)Gal(b1-4)[Fuc(a1-3)]GlcNAc
Procedure, shortened: as §1

B1: PX14343A-bvu-539-29-539 (Bacteroides vulgatus) (protein)
chain: DSLTESSSNTFWQTPDDALMALASCYDALQSNQLYNSDQYSLGPLYMDCISDNGGHFNWSGWMEGYDMAMGIHTPSSSIIGSYWKDCYEVISRCNVLIANIDRVDMDASQKAIYQAEAKTIRALMYINLTMTYQDVPFLTAPLTIDEAECEKTDRAAIVAHVMTDLQDAAEVLPQNASSRGHITKGAALSLLGRVALYNEKWDDAIAAYKQVQGLGYSLDPSYAKLFTQSGETSPEIIFAVRYEGPGMSEGAAFNAHWNTPLEAMNGTIDLADAYYCKDGKPTTDTKIAELNGGGGLDVSKPNPAHFENRDPRLYSTLFVPGMLWNGKGGIDTSASNPYANVYGGAAASLSTVYVYKYFDPTDTSNSWDNGQDFYVVRYAEVLLSLAEAMVQKGGYVYSDVTALVNEVRQRADVNMPTVEEVEGTSLSKDELLEVIKHERRVELAFEGLRLFDLYRWKELDKAVANIENERTMYGLAYEARKFNGERDYVWPLPTAELDTNKKLVQHDLWK
[1]
  glycan array binding signal (z-score): -0.271
[2]
  glycan array binding signal (z-score): -0.213
[3]
  glycan array binding signal (z-score): 8.08
[4]
  glycan array binding signal (z-score): -0.083
[5]
  glycan array binding signal (z-score): -0.406
[6]
  glycan array binding signal (z-score): 7.49
[7]
  glycan array binding signal (z-score): 0.132
[8]
  glycan array binding signal (z-score): -0.292
[9]
  glycan array binding signal (z-score): -0.298
[10]
  glycan array binding signal (z-score): -0.338
Fuc(a1-4)GlcNAc
  glycan array binding signal (z-score): -0.448
[11]
  glycan array binding signal (z-score): 6.76
Gal(a1-4)Gal(b1-4)GlcNAc
  glycan array binding signal (z-score): -0.281
Gal(b1-3)GlcNAc
  glycan array binding signal (z-score): -0.258
[12]
  glycan array binding signal (z-score): -0.396
[13]
  glycan array binding signal (z-score): 0.765
[14]
  glycan array binding signal (z-score): 4.27
[15]
  glycan array binding signal (z-score): 8.02
[16]
  glycan array binding signal (z-score): -0.116
[17]
  glycan array binding signal (z-score): 0.489
[18]
  glycan array binding signal (z-score): 1.35
[19]
  glycan array binding signal (z-score): 6.18
[20]
  glycan array binding signal (z-score): 3.38
[21]
  glycan array binding signal (z-score): 2.78
[22]
  glycan array binding signal (z-score): 9.28
[23]
  glycan array binding signal (z-score): -0.291
Gal3S(b1-3)GlcNAc
  glycan array binding signal (z-score): -0.038
[24]
  glycan array binding signal (z-score): -0.121
[25]
  glycan array binding signal (z-score): -0.399
[26]
  glycan array binding signal (z-score): 0.355
[27]
  glycan array binding signal (z-score): -0.27
[28]
  glycan array binding signal (z-score): -0.432
[29]
  glycan array binding signal (z-score): -0.297
Man(a1-6)Man
  glycan array binding signal (z-score): -0.184
[30]
  glycan array binding signal (z-score): 0.662
[31]
  glycan array binding signal (z-score): -0.373
[32]
  glycan array binding signal (z-score): 8.35
[33]
  glycan array binding signal (z-score): -0.244
[34]
  glycan array binding signal (z-score): 0.089
[35]
  glycan array binding signal (z-score): -0.142
[36]
  glycan array binding signal (z-score): -0.102
[37]
  glycan array binding signal (z-score): 4.74
[38]
  glycan array binding signal (z-score): -0.254
[39]
  glycan array binding signal (z-score): -0.404
